Screens as filed in PubChem BioAssay.
Vaccinia Venus = inhibitors of vaccinia virus (Venus reporter). Vaccinia virus Venus reporter expression, fluorescence. Potency, µM (highest dose often 36.5 µM), for inactives: top-dose activity change, negative = inhibition, most hits filed as inhibitors. hit rate 0.46% among 330,000. AID 720580; calls by dose curve; tested in A549 cells; also: potency is read from the fitted curve at half-maximal effect; nearly all actives have a fitted effect of over 30% in size
MARV entry inh = Marburg virus entry inhibition; Marburg virus pseudotyped entry inhibition, cell reporter; Potency, µM (doses to about 37.8 µM), without a hit: at the highest dose activity change, negative = inhibition, hits mostly inhibitors; hit rate 1.8% among 300,000; calls by dose curve; tested in HEK293 cells; also: potency is read from the fitted curve at half-maximal effect
VACV mCherry inh = inhibitors of vaccinia virus infection (mCherry reporter signal). Vaccinia virus mCherry reporter infection, fluorescence. Potency, µM (highest dose often 36.5 µM), for the others: at the highest dose activity change, negative = inhibition, usual class: inhibitors. hit rate 0.63% among 310,000; calls by dose curve; tested in A549 cells; also: potency is read from the fitted curve at half-maximal effect; nearly all actives have a fitted effect of over 35% in size
LASV entry inh = inhibitors of Lassa virus binding or cell entry; Lassa virus pseudotype entry inhibition, cell reporter; Potency, µM (series often up to 37.9 µM), without a hit: at the highest dose activity change, negative = inhibition, usual class: inhibitors; hit rate 1.2% among 300,000; AID 540256; calls by dose curve; tested in HEK293 cells; also: potency is read from the fitted curve at half-maximal effect; nearly all actives have a fitted effect of over 50% in size
HCMV antiviral = blocks human cytomegalovirus replication. HFF cells, HCMV-luciferase reporter, 72 h; active compounds read low. activity change, negative = inhibition, % at 57.5 µM. hit rate 4.5% among 410,000; in the data active = activity change below about -60%; inconclusive = no clear call, values can overlap the other calls; inactive = above about -39%
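Two-dose cell screen: HFF monolayers treated with compounds and infected with luciferase-expressing HCMV at 1 PFU/cell, 72 h at 37C, then lysed for luciferase measurement.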
FMDV inh = foot and mouth disease virus antiviral activity; FMDV antiviral cell-based qHTS; Potency, µM (highest dose often 57.9 µM), inactives show top-dose activity change, negative = inhibition, hits mostly inhibitors; hit rate 1.2% among 410,000; calls by dose curve; tested in HEK293T cells; also: read-out not given here; potency is read from the fitted curve at half-maximal effect; nearly all actives have a fitted effect of over 45% in size
Starred values were filed as active, the others as inactive; i = inactive; ? = inconclusive; . = no result given; [ ] = dose if it differs, or a comment. Sampled rows, rich in hits. Any-hit rate of the full collection: about 6.5%. % is scaled to controls: 0 for no effect and ±100 for the full control effect.

SMILES	Vaccinia Venus	MARV entry inh	VACV mCherry inh	LASV entry inh	HCMV antiviral	FMDV inh
CCCS(=O)(=O)c1c(S(=O)(=O)CCC)c2cc(-c3ccncc3)ccn2c1C(=O)OC	-12.0%	5.62µM*	-12.7%	0.0%	160.2	23.2%
Cc1cccc(Cn2nnc3c(=O)[nH]c(C4CCCN(C(=O)c5ccc(C(C)(C)C)cc5)C4)nc32)c1 (configuration not stated)	-5.9%	?	-19.3%	-14.6%[46.1 µM]	-69.6*	?
NC(=O)C1CCN(C(=O)c2cc(-c3ccc(Cl)cc3)nc3ccccc23)CC1	-3.2%	-5.5%	-7.1%	-16.3%	29.5	12.2%
Cc1cccc(N2CCN(C(=O)c3cnn(-c4ccccc4)c3C3CCN(C(=O)OC(C)(C)C)CC3)CC2)c1C	-23.1%	.	-10.5%	?	0.0	-26.8%
Cn1nc(CC(=O)Nc2cccc3ncccc23)c2ccccc2c1=O	?	?	?	?	-66.6*	?
O=C(/C=C\Nc1ccccc1Br)c1ccc2c(c1)OCO2	-11.9%	5.62µM*	-22.0%	.	-32.6	-87.6%
Cc1nc(CC(=O)c2c(C)cc(O)cc2O)cs1	-12.8%	4.0%	-3.8%	0.2%	-70.6*	.
COc1cc(/C=C/c2cc[n+](C)c3ccccc23)cc(OC)c1OC	14.2%	.	35.1%	.	.	.
COc1ccc2[nH]c3c(N4CC(C)OC(C)C4)ncnc3c2c1 (configuration not stated)	.	-29.3%	.	10.5%	?	-19.1%
Cc1cc2c(=O)n(Cc3ccco3)c(SCC(=O)N3CCCc4ccccc43)nc2s1	?	?	?	?	-88.0*	.
O=C(CN1C(=O)CC(c2ccc(F)cc2)=Nc2ccccc21)NCc1ccccc1Cl	-20.4%	.	-24.9%	1.3%[46.1 µM]	-63.8*	5.0%
COc1ccc(NC(=O)CCS(=O)(=O)c2nc(-c3cccs3)cc(C(F)(F)F)n2)cc1	-16.3%[7.34 µM]	?	-9.6%[7.34 µM]	?	-100.8*	?
Nc1cc(C(=O)OCC(=O)N2CCC(Cc3ccccc3)CC2)ccc1Cl	.	.	.	.	-64.6*	-18.1%
Cc1ccc(NC(=O)CN2CCSc3ccc(S(=O)(=O)N4CCCC4)cc32)cc1	5.2%	.	-12.7%	-19.9%[46.1 µM]	-20.6	0.0%
COc1ccc(OC)c(-c2nnc3n2N=C(c2ccc(OC(F)F)c(OCC4CC4)c2)CS3)c1	.	.	.	.	-5.4	?
C[C@@H]1CN(C2CCN(C(=O)c3ccccc3)CC2)C[C@H](C)O1	.	0.0%	.	.	.	.
COc1ccc(-n2c(C)cc(/C=N/Nc3nc(N4CCOCC4)nc(N4CCOCC4)n3)c2C)cc1	-10.4%	7.31µM*	-13.8%	?	-33.1	?
O=S(=O)(C/C(=C/CO)S(=O)(=O)c1ccccc1)c1ccccc1	.	1.83µM*	.	?	-105.9*	7.94µM*
OC(CN1C2=NCCCN2c2ccccc21)c1ccc2c(c1)OCO2 (configuration not stated)	-0.2%	-12.5%	.	3.7%	-31.5	2.1%
Cc1ccc(C(=O)C=CC=Cc2ccccc2)cc1	-5.3%	.	-9.1%	.	17.8	44.3%
COc1cc(OC)c(-c2cc(C(=O)NCc3ccc(F)cc3)c3c(-c4ccccc4)[nH]nc3n2)cc1OC	-26.4%	.	?	?	-92.6*	-9.2%
CCc1ccccc1NC(=O)C(=O)NCC(c1cccnc1)N1CCc2ccccc21 (configuration not stated)	-16.8%	.	-13.2%	5.0%[46.1 µM]	-7.8	?
CC1=CN2C(=N)/C(=C/c3ccc(C)o3)C(=O)N=C2S1	-12.1%	9.5%	-12.3%	1.26µM*	68.1	?
Cc1ccc(NC(=O)N2CCc3c(sc4c3CCCC4)C2c2ccccc2)cc1F (configuration not stated)	3.1%	.	-11.3%	15.4%[46.1 µM]	16.7	3.6%
CCN(CC)S(=O)(=O)c1ccc2[nH]cc(C(=O)NCCCN3CCCCC3C)c(=O)c2c1 (configuration not stated)	-7.1%	8.6%	-0.6%	-12.8%	-73.0*	.
SMILES	Vaccinia Venus	MARV entry inh	VACV mCherry inh	LASV entry inh	HCMV antiviral	FMDV inh
S=C(NCc1ccccc1)Nc1cccc(Cl)c1	-13.5%	-34.8%	-6.6%	-0.8%	-83.8*	61.7%
CCOC(=O)N1CCN(C(=O)CSCC(=O)Nc2nc(-c3ccc(-c4ccccc4)cc3)cs2)CC1	?	.	?	.	-76.6*	?
COc1ccccc1NC(=O)C1=C(C)Nc2nc(-c3ccco3)nn2C1c1cccc(C)c1 (configuration not stated)	-12.7%	-18.0%[46.1 µM]	-13.4%	-33.4%[46.1 µM]	5.6	-24.8%
CCc1ccc(NC(=O)[C@H](C)NC(=O)C2CCN(C(=O)[C@@H](NC(=O)OC(C)(C)C)C(C)C)CC2)cc1	.	4.9%	.	.	-70.7*	48.1%
O=C(Nc1ccccn1)c1ccc(S(=O)(=O)c2ccc(Cl)cc2)cc1	-17.1%	-3.8%[46.1 µM]	-14.6%	?	-63.6*	0.0%
COc1ccc(OC)c(-c2nc3c(C#N)c[nH]n3c2NC2CCCCC2)c1	?	?	?	-16.7%[46.1 µM]	-22.1	-17.2%
Cc1ccc(-c2cc(C(=O)OCC(=O)c3ccccc3)c3cccc(Cl)c3n2)cc1	-11.5%	-0.7%[46.1 µM]	-13.3%	-8.3%[46.1 µM]	-11.8	?
O=C(NCc1ccncc1)c1cnn(-c2nccc(-c3cccs3)n2)c1C1CC1	-4.9%	.	-13.2%	.	.	-1.2%
CCc1ccc(O)c(C(=O)c2cnc3cc(-c4ccc(C)cc4)nn3c2)c1	6.0%	9.8%[46.1 µM]	3.7%	?	2.3	-3.3%
O=c1c(Cl)c(NCCCO)cnn1-c1nc2ccccc2[nH]1	9.1%	?	-12.1%	?	-98.2*	9.8%
CCCOc1ccc(C(F)(F)F)cc1NC(=O)c1cc(C)on1	.	.	.	.	1.1	-15.0%
Cc1ccc(NC(=S)/N=C(\N)Nc2nc(C)c3cc(C)ccc3n2)c(C)c1	?	?	i	14.9%	-86.3*	-18.7%
O=C(CCn1cnc2onc(-c3ccc(F)cc3)c2c1=O)Nc1cccc(C(F)(F)F)c1	-13.3%	.	-16.5%	-28.7%[46.1 µM]	-85.8*	-18.8%
Cc1cccc(NC(=O)CSc2nc3n[nH]c(C)c3c(=N)n2-c2cccc(Cl)c2)c1	-18.9%	.	-18.8%	?	44.3	-19.9%
COc1cccc(C(=O)N2CCCCC2CCN2CCCCC2)c1 (configuration not stated)	-3.4%	1.5%[46.1 µM]	-12.3%	9.4%[46.1 µM]	-23.6	-6.5%
O=C1CCCC=C1C(O)COCc1ccccc1 (configuration not stated)	.	3.2%[14.2 µM]	.	.	.	.
CC(C)(C)OC(=O)N[C@@H](Cc1ccccc1)c1nnc(SCC(N)=O)o1	.	.	.	.	3.3	-0.3%
O=C(CNc1cccc(Cl)c1)NNC(=S)NCc1ccccc1	1.5%	-25.6%	-18.3%	-15.1%	?	-24.4%
CC(C)OC(=O)c1ccc(Cn2nnc3sc4c(c3c2=O)CCCC4)cc1	-6.0%	?	-7.9%	6.1%[46.1 µM]	-10.5	-11.2%
CCc1nn2c(=O)cc(COC(=O)c3ccccc3NC(=O)c3ccc(C(C)(C)C)cc3)nc2s1	-4.8%	.	-13.4%	?	?	18.5%
O=C(Nc1cccc(S(=O)(=O)NC2=NCCC2)c1)c1cc(-c2ccco2)nc2ccccc12	2.6%	-20.3%	i	?	8.2	26.6%
